Experiment [1] concerns the target DNA repair nuclease/redox regulator APEX1 (Homo sapiens) (UniProt P27695). Kind of experiment: qHTS Validation Assay for Inhibitors of the Human Apurinic/apyrimidinic Endonuclease 1 (APE1) (AID 1705; also: potency is read from the fitted curve at half-maximal effect). Summed up: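 Fluorogenic double-stranded THF abasic-site substrate (5'-TAMRA/3'-BHQ-2), 50 nM final. Enzyme preincubated with compound 15 min at room temperature, then substrate added. Kinetic fluorescence (ex 525/em 598 nm) read three times at 60 s intervals; activity taken as third-minus-first read difference.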

The target of experiment [2] is Endonuclease 4 (Escherichia coli (strain K12)) (UniProt P0A6C1). Kind of experiment: Counterscreen for APE1 Inhibitors: qHTS Validation Assay for Inhibitors of Endonuclease IV (AID 1708). Also: potency is read from the fitted curve at half-maximal effect. Summed up: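 2 nM enzyme was preincubated with compounds for 15 min at room temperature in 50 mM Tris-HCl pH 7.5, 50 mM NaCl, 2 mM MgCl2, 1 mM DTT, 0.01% Tween-20. 50 nM THF-abasic TAMRA/BHQ-2 duplex substrate started the reaction.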
A general note: The purpose of a counterscreen is to sort out artefacts and off-target activity.

The nature of experiment [3]: qHTS for differential inhibitors of proliferation of Plasmodium falciparum line 7G8 (AID 1815).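 Also: parasite growth measured after three days of incubation.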 Also: potency is read from the fitted curve at half-maximal effect. On the technique in general: In qHTS, concentration-response curves come from the screen itself.
Experiment [4] is described as follows: qHTS for differential inhibitors of proliferation of Plasmodium falciparum line GB4 (AID 1816).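 Also: parasite growth measured after 72 h incubation.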 Also: potency is read from the fitted curve at half-maximal effect. The conditions noted are these: Potency: Plasmodium falciparum GB4 proliferation inhibition.
The nature of experiment [5]: qHTS for differential inhibitors of proliferation of Plasmodium falciparum line 3D7 (AID 1876). Also: potency is read from the fitted curve at half-maximal effect.
Experiment [6] in a line: qHTS for differential inhibitors of proliferation of Plasmodium falciparum line D10 (AID 1877).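 Also: parasites grown with compound for 72 h before DNA staining.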 Also: potency is read from the fitted curve at half-maximal effect.
Experiment [7] can be described thus: qHTS for differential inhibitors of proliferation of Plasmodium falciparum line Dd2 (AID 1882). Also: nearly all actives have a fitted effect of over 65% in size. Also: potency is read from the fitted curve at half-maximal effect. The conditions noted are these: Potency: Plasmodium falciparum Dd2 proliferation inhibition. Summed up: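 SYBR Green I DNA fluorescence read-out, ex 485/em 535 nm. Signals were normalized to 0.29 uM artemisinin and DMSO wells, then corrected using vehicle-only plates flanking each stack. Parasite growth ran 72 h in erythrocytes before lysis.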

The nature of experiment [8]: qHTS for differential inhibitors of proliferation of Plasmodium falciparum line HB3 (AID 1886).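 Also: parasites grown with compound for 72 h before SYBR Green readout.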 Also: potency is read from the fitted curve at half-maximal effect. The conditions noted are these: Potency: Plasmodium falciparum HB3 proliferation inhibition.
The target of experiment [9] is Ferritin light chain (Equus caballus) (UniProt P02791). Kind of experiment: qHTS Validation Assay for Identification of Novel General Anesthetics (AID 2323). Also: series mostly up to about 77 µM. Summed up: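 Horse-spleen apoferritin (10 uM) in PBS with 50% saturated 1-aminoanthracene; compounds pin-transferred, 10 min at room temperature. Fluorescence read at 380/535 nm, normalized to free 1-AMA and 1-AMA/apoferritin values; four-parameter Hill fit.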

Experiment [10] has as its target ATP-dependent DNA helicase Q1 (Homo sapiens) (UniProt P46063). The experiment in a line: qHTS Validation Assay for Inhibitors of RecQ-Like Dna Helicase 1 (RECQ1) (AID 2353). Also: potency is read from the fitted curve at half-maximal effect. The method, boiled down:
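50 nM RECQ1T1 preincubated 15 min with compound in Tris pH 8.0 buffer with MgCl2, DTT, Tween-20 and 2.5 ug/ml poly(dI-dC); started with 200 nM TAMRA/BHQ-2 forked duplex and 2 mM ATP. Unwinding read as fluorescence (525/598 nm), two reads 2 h apart.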

The nature of experiment [11]: Cytometric Cell-Based qHTS for Inhibitors of the mTORC1 Signaling Pathway in MEF (Tsc2-/-, p53-/-) Cells (AID 2660).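 Also: percent of cells above a phospho-rpS6 to PI ratio cutoff in each well; series mostly up to about 38 µM.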 The method, boiled down:
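Readout: Alexa-488 phospho-rpS6 (Ser235/236) intensity divided by PI intensity, thresholded against 7.5 nM rapamycin wells and reported as % positive cells. PI cell count served as the viability measure. Compound exposure was 24 hrs at 37 degree Celsius.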

Experiment [12] is described as follows: High Content Imaging Cell-Based qHTS for Inhibitors of the mTORC1 Signaling Pathway in MEF (Tsc2-/-, p53-/-) Cells (AID 2666).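 Also: percent of cells scored positive for phospho-rpS6 Ser235/236 immunostaining by imaging.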 The method, boiled down: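 Read-out: % positive cells per well, with thresholds from highest- and lowest-signal wells, based on phospho-rpS6 (Ser235/236) intensity normalized to Hoechst nuclear stain. Cells: Tsc2-/-, p53-/- MEFs carrying empty vector; compound 24 hrs, 37 degree Celsius.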

Experiment [13] is described as follows: High Content Imaging Cell-Based qHTS for Inhibitors of the mTORC1 Signaling Pathway in MEF Cells (AID 2667). Also: potency is read from the fitted curve at half-maximal effect. The method, boiled down:
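MEF (Tsc2-/-, p53-/-, WT Tsc2 re-expressed); cpd 24 h, 37 °C; PFA fix; Alexa-488 anti-p-rpS6 Ser235/236, PI, Hoechst; IN Cell imaging; Hoechst/Alexa-488 intensity ratio; % active cells, thresholds set from rapamycin and DMSO wells.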

Experiment [14] in a line: Counterscreen for APE1 Inhibitors: Fluorescent Dye Displacement Validation Assay (AID 1707). Also: potency is read from the fitted curve at half-maximal effect. Summed up:
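Thiazole Orange displacement from dsDNA: 250 nM ThO with 50 nM TAMRA-labelled abasic-site (tetrahydrofuran) duplex in 50 mM Tris-HCl pH7.5, 50mM NaCl, 2 mM MgCl2, 0.01% Tween-20. Loss of endpoint fluorescence (ex 480 nm, em 540 nm) flags DNA binders.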

Experiment [15] has as its target RecQ-like DNA helicase BLM (Homo sapiens) (UniProt P54132). The experiment in a line: qHTS Validation Assay for Inhibitors of Bloom's syndrome helicase (BLM) (AID 2364). Also: potency is read from the fitted curve at half-maximal effect. Summed up:
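BLM 50 nM in 25 mM Tris-HCl pH 8.0, 5 mM NaCl, 2 mM MgCl2, 1 mM DTT, 0.01% Tween-20, 2.5 ug/ml poly(dI-dC); 15 min cpd preinc, RT. Start: 200 nM forked DNA + 2 mM ATP (final). TAMRA read, 2 reads 2 h apart.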

A short description of experiment [16]: qHTS for differential inhibitors of proliferation of Plasmodium falciparum line W2 (AID 1883).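 Also: parasites grown with compound for 72 h before lysis and staining.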 Also: potency is read from the fitted curve at half-maximal effect. The conditions noted are these: Potency: Plasmodium falciparum W2 proliferation inhibition.
Experiment [17] is described as follows: qHTS Assay for Modulators of Human Peripheral Myelin Protein 22 (PMP22) Expression/Activity (AID 1967; active = well fitted curve in the direction sought with a large enough effect in the signal ratio; the % refers to the signal ratio). Summed up:
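Mouse MSC80 Schwann cells carrying Pmp22 promoter–green click beetle luciferase plus EF-alpha–red luciferase control, dosed 24 h at 37 °C. Dual-filter luminescence, overlap-corrected; %Activity from green/red ratio normalised to untreated cells, concentration-response curves fitted.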

In PubChem BioAssay (NCATS) one finds Potency and outcome data, which are given here for 9 molecules.

Records with an inconclusive call do not appear. Activity calls are given as the source filed them. Unless noted, calls follow the shape of the dose curve; as a rule, active = well fitted curve in the direction sought with a large enough effect; inconclusive = small, poorly fitted or top-dose-only effect, or another doubt; inactive = no such curve, though single readings can be large; an effect the other way counts as inactive or inconclusive.

Sequence of DNA repair nuclease/redox regulator APEX1 (Homo sapiens) (P27695 whole entry, looked up): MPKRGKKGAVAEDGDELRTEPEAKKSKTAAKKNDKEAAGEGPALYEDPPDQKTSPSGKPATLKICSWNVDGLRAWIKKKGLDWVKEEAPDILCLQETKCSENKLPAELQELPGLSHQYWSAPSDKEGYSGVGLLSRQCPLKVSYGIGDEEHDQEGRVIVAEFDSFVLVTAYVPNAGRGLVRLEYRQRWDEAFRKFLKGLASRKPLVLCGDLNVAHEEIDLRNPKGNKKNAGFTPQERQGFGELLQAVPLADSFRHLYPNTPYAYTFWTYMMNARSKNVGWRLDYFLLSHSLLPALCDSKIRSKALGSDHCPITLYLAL
Sequence of RecQ-like DNA helicase BLM (Homo sapiens) (P54132 whole entry, looked up): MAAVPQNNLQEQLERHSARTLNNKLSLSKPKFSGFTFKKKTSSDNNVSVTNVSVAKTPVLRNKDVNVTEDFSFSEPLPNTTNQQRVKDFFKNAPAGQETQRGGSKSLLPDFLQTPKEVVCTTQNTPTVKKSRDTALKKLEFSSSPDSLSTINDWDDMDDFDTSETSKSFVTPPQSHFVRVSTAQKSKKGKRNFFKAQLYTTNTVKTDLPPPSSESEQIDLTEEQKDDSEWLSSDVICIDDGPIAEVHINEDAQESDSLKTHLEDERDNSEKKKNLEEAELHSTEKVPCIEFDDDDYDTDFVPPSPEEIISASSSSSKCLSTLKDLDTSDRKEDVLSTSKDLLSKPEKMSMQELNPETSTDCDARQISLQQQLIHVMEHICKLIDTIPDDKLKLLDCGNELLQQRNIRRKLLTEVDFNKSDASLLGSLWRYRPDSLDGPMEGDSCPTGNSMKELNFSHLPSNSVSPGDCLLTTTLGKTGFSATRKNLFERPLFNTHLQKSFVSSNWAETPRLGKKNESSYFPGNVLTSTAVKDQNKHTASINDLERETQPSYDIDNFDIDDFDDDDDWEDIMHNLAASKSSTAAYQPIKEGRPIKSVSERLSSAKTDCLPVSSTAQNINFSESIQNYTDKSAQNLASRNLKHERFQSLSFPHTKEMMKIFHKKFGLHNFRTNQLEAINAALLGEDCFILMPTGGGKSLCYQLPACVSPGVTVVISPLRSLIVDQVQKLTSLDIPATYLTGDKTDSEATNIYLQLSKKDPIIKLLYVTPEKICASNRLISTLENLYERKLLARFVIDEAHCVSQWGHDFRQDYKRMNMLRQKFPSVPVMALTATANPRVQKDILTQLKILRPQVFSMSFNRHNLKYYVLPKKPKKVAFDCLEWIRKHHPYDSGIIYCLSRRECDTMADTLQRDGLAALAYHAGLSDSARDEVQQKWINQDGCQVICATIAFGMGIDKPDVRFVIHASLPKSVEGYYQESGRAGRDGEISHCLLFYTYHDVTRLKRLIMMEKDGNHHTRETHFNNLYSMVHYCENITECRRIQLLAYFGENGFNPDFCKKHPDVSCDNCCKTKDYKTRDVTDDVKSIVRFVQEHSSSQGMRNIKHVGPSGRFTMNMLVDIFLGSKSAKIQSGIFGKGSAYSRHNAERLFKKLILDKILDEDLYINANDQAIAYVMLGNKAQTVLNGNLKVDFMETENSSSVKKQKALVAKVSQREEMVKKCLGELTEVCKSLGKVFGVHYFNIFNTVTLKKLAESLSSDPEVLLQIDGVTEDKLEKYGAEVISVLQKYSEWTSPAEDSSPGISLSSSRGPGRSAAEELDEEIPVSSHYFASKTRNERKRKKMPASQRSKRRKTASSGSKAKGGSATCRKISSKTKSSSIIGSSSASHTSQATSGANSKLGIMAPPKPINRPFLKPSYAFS
Sequence of Ferritin light chain (Equus caballus) (P02791 2-175 limits assumed): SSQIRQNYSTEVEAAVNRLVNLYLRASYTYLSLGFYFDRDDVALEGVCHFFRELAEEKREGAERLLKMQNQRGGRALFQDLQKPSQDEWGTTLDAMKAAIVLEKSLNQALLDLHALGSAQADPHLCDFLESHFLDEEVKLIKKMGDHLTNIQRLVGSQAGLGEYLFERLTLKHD
Sequence of ATP-dependent DNA helicase Q1 (Homo sapiens) (P46063 whole entry, looked up): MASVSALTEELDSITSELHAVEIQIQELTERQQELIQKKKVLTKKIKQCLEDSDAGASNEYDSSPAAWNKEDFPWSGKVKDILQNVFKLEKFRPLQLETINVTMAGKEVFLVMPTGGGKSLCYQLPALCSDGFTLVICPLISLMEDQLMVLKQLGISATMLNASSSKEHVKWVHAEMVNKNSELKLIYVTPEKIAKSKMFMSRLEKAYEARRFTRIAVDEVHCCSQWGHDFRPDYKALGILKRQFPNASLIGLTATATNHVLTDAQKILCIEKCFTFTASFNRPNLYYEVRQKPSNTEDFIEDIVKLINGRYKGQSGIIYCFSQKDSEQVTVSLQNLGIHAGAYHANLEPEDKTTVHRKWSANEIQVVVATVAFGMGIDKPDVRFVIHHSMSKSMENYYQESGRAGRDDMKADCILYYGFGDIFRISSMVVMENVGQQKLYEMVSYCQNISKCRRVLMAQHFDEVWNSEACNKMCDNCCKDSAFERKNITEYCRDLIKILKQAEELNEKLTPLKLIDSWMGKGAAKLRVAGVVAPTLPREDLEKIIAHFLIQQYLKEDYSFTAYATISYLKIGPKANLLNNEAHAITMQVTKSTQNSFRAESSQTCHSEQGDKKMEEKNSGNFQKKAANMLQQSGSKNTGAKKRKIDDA

Consider `COc1ccc(OC)c(C(O)C(C)N)c1` (stereo not given), for which the Potency entry in experiment [1], in [2], in [3], in experiment [4], in experiment [5] and in experiment [6] was “inactive” each time. The Potency entry in experiment [7], in [8], in experiment [10], in experiment [11], in [12] and in [13] was “inactive” each time. In addition, the molecule was called inactive in experiment [9].
For `CN(N=O)c1ccc(O)c(O)c1`, the Potency was 501 nM (active) in experiment [1], 14.1 µM (active) in [14], 8.91 µM (active) in experiment [2] and 6.31 µM (active) in experiment [15]. The Potency result in [3], in [5], in [6], in experiment [7], in [11] and in experiment [12] was “inactive” throughout. The Potency entry in [13] is “inactive”.
For `CC(N)c1cccc(Cl)c1Cl` (stereo not given), the Potency entry in experiment [1], in experiment [14], in experiment [2], in experiment [5], in [6] and in experiment [8] was “inactive” in each case. Further, the Potency result in [10], in experiment [15], in experiment [11], in [12] and in experiment [13] was “inactive” throughout. Further, the Potency in experiment [4] is 11.2 µM (active); in experiment [16], 8.91 µM (active). Further, the result in experiment [17] was inactive.
As for `NC(Cc1cc(O)c(O)cc1O)C(=O)O` (stereo not given), the Potency is 112 nM (active) in experiment [1], 7.94 µM (active) in [14], 1.41 µM (active) in experiment [10] and 3.16 µM (active) in [15]. In addition, the Potency entry in experiment [4], in experiment [5], in experiment [6], in experiment [7], in [16] and in [8] was “inactive” in each case. Moreover, the Potency entry in [11], in experiment [12] and in [13] was “inactive” throughout.
Consider `CN1C2CCC1CC(OC(c1ccccc1)c1ccc(Cl)cc1)C2` (stereo not given), for which the Potency entry in experiment [1], in experiment [14], in [10] and in experiment [15] was “inactive” each time. The Potency in [3] is 2.24 µM (active); in [4] it was 2.24 µM (active); in experiment [5], 2.24 µM (active); in experiment [6], 7.94 µM (active); in experiment [7], 8.91 µM (active); in [16], 1.12 µM (active). The Potency in experiment [8] was 2.24 µM (active). In experiment [9], the result was inactive.
Turning to `COc1ccc2[nH]c3c(c2c1)CCNC3`, the Potency entry in [1], in [14], in [2], in experiment [3], in experiment [5] and in experiment [6] was “inactive” in each case. Moreover, the Potency entry in experiment [7], in experiment [8], in experiment [15], in experiment [11], in [12] and in [13] was “inactive” each time. The molecule was classed as inactive in [9].
Turning to `NNC(N)=O`, the Potency result in experiment [1], in experiment [14], in [3], in [4], in experiment [5] and in experiment [6] was “inactive” throughout. Moreover, the Potency result in [7], in [16], in experiment [8], in experiment [10], in experiment [15] and in experiment [11] was “inactive” each time. For the same molecule, the Potency entry in experiment [12] and in experiment [13] was “inactive” throughout. Besides, the molecule was classed as inactive in experiment [17] and in experiment [9].
Regarding `CO[C@H]1CC=C2CCN3CCC4=C(CC(=O)OC4)[C@]23C1`, the Potency result in experiment [1], in [14], in [3], in [4], in experiment [5] and in [6] was “inactive” each time. For the same molecule, the Potency entry in experiment [7], in experiment [16], in experiment [8], in [10], in experiment [11] and in experiment [12] was “inactive” each time. The Potency result in [13] was “inactive”. The outcome in experiment [17] and in [9] was inactive.
For `CC(C)(C)c1cc(C=C(C#N)C#N)cc(C(C)(C)C)c1O`, the Potency result in experiment [1], in experiment [2], in experiment [10], in experiment [11] and in [12] was “inactive” each time. Besides, the Potency is 1.12 µM (active) in [3]; 0.891 µM (active) in experiment [4]; 0.708 µM (active) in experiment [5]; 1.12 µM (active) in experiment [6]; 0.891 µM (active) in [7]; 0.355 µM (active) in [16]. The Potency in [8] was 1 µM (active); in experiment [13], 2.33 µM (active).
